Compound activity as filed in PubChem BioAssay.
CYP2C19 activ: cytochrome P450 2C19 (human) activation; P33261; recombinant CYP2C19, luciferin-H EGE luminescence; stronger effect = higher value; 0 = fully inhibited enzyme, 1 = untreated enzyme; activation factor at 5 µM; 96,000 tested, under 10 active;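 active = activation factor of at least 2 at 5 µM in the primary screen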;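 also: 0 = wells with 2.5 mM tranylcypromine and 1 = vehicle-only wells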
CYP2C19 inh: human CYP2C19 inhibition | P33261 | CYP2C19 Supersomes, luciferin-H EGE luminescence, 30 min | inhibition, % at 5 µM | 96,000 tested, 21% active;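 active = CYP2C19 inhibition above a set limit at 5 µM in the primary screen, cut at about 50% in these data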;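 also: plate controls were negative control wells for no effect and 2.5 mM tranylcypromine positive control for full effect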
CYP2C9 activ: activators of human CYP2C9; P11712; recombinant CYP2C9, luciferin-H conversion, luminescence; stronger effect = higher value; factor 1 = untreated enzyme, 0 = blocked; 96,000 tested, 1.4% active; activation factor at 5 µM;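 active = activation factor of 2 or more for CYP2C9 at a 5 µM dose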;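 also: 0 = sulfaphenazole-blocked wells and 1 = vehicle-only wells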
CYP2C9 inh: human CYP2C9 inhibition; CYP2C9 Supersomes, luciferin-H conversion, luminescence; inhibition, % at 5 µM; 96,000 tested, 20% active; AID 777;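 active = blocking of liver enzyme CYP2C9 beyond about 50% at 5 µM, limit read from the data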
PLK1 kinase inh: blocks human PLK1 kinase activity | AID 619 | recombinant PLK1 kinase, TR-FRET peptide phosphorylation | 97,000 tested, 0.53% active | P53350 | inhibition, % at 10 µM;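 active = inhibition of 50% or more in the single-concentration screen; inactive = inhibition below 50%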;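 also: 0% = DMSO max control and 100% = H-89 dihydrochloride min control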
Plk1 PBD FP: blocks phosphopeptide binding to human Plk1 polo box domain; P53350; Plk1 PBD phosphopeptide binding, fluorescence polarization; inhibition, %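 (tested at about 20 µM)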; 97,000 tested, 0.13% active; AID 693; in the data active = inhibition above about 34%, passing the limit was not always enough
The depositor's hits bear a star; · = no result given. Most compounds without a hit are left out; they make up all but 28% or so of the library.

SMILES | CYP2C19 activ | CYP2C19 inh | CYP2C9 activ | CYP2C9 inh | PLK1 kinase inh | Plk1 PBD FP
COc1ccc(OCc2nc(C#N)c(N3CCN(c4ccc(OC)cc4)CC3)o2)cc1 | · | · | · | · | -0.8 | -5.3
COc1ccc(CCn2c(N)c(C#N)c3nc4ccccc4nc32)cc1OC | 0 | 97.9* | 0.6 | 40.4 | 4.2 | 20.5
CC1=C(C)CC2C(=O)N(Cc3ccccc3)C(=O)C2C1 (stereo not given) | 0.7 | 29.5 | 0.8 | 17.5 | -12.5 | -4.3
CCOC(=O)N1CCN(C(=O)c2ccccc2NC(=O)COc2ccccc2C)CC1 | 0.3 | 65.3* | 0.4 | 56.4* | -12.4 | 9.8
O=C(O)CCSc1nnc(-c2ccncc2)n1-c1ccccc1 | · | · | · | · | -10.7 | 13.6
COc1ccc(OC)c2[nH]c(=O)c(CCNS(=O)(=O)c3ccc(Cl)cc3)cc12 | 0.6 | 44.0 | 0.2 | 83.8* | -10.5 | -6.8
Cc1ccc(NC(=O)CSCC(=O)Nc2ccc(N3CCOCC3)c(Cl)c2)cc1 | 0.8 | 24.7 | 0.5 | 46.2 | -6.6 | -6.0
COc1ccccc1Cn1c(=O)c2ccccc2n2c(SCc3csc(C)n3)nnc12 | 0.4 | 57.0* | 0.6 | 43.8 | · | ·
COc1cccc(-c2nc(-c3ccccc3)[nH]c(=O)c2C#N)c1 | 1 | -4.3 | 0.9 | 8.0 | -8.0 | -13.4
COc1cc2nc(SCC(=O)NCCc3ccccc3)n(Cc3ccco3)c(=O)c2cc1OC | 0.3 | 65.8* | 0 | 95.9* | · | ·
Cc1cccc(C)c1NC(=O)Cn1c(=O)n(CCC(=O)NCc2ccco2)c(=O)c2sccc21 | 1 | 3.9 | 0.6 | 44.5 | -5.0 | -22.4
COc1ccc(C(C)=O)cc1COC(=O)c1ccc2c(c1)OCO2 | 0.9 | 11.1 | 0.7 | 29.7 | -4.4 | -13.3
O=C(NCc1cccs1)C1CCCN(c2ncccn2)C1 (stereo not given) | 0.5 | 52.8* | 1.2 | -17.5 | -12.9 | -13.2
O=C(Nc1cccc(Cl)c1)O/N=C\c1ccncc1 | 0.1 | 88.6* | 0.1 | 89.9* | -4.8 | -14.4
COc1ccc(S(=O)(=O)N2CCC(O)(c3ccc4c(c3)OCO4)CC2)cc1 | 1 | 3.3 | 1.2 | -16.8 | 5.5 | 5.3
COc1ccc(CCn2c(N)c(S(=O)(=O)c3cccs3)c3nc4ccccc4nc32)cc1OC | · | · | · | · | 19.9 | 5.8
COc1ccccc1-c1cc(C(=O)Nc2cc(C)n(Cc3ccc(Cl)cc3)n2)no1 | 1.2 | -15.6 | 0.8 | 20.7 | -4.5 | -7.0
c1ccc(-c2cc(N3CCOCC3)nc3ccccc23)cc1 | 0.9 | 14.5 | 0.8 | 22.4 | -3.7 | -17.7
COc1ccc(NC(=O)CN2CCCCC2)cc1 | 0.2 | 76.6* | 0.8 | 23.7 | -17.1 | 20.0
CC(C)(C)OC(=O)N1CCC[C@H]1c1nnc(SCc2c(F)cccc2Cl)o1 | 0.6 | 45.0 | 0.2 | 76.5* | -13.3 | 0.2
Cn1c(OCc2ccc3c(c2)OCO3)nc2c1c(=O)n(Cc1ccc(Cl)c(Cl)c1)c(=O)n2C | 0.6 | 35.5 | 0.2 | 80.1* | -7.4 | -12.7
Cc1cccc2cc(CN(Cc3ccco3)C(=O)Nc3cccc(C#N)c3)c(Cl)nc12 | 0.4 | 62.2* | 0.1 | 95.0* | -10.1 | 10.0
O=C(NCCN1CCN(c2ccccc2)CC1)C1CCCN(S(=O)(=O)c2cnc[nH]2)C1 (stereo not given) | 0.9 | 11.6 | 0.8 | 19.0 | -9.3 | -23.8
